Records with an inconclusive call do not appear. Where a call stands in place of a potency, no number is given. Unmarked numbers belong to inactive results. Calls of active or inactive are those of the source. The call rests on the fitted dose curve; in most records, active means well fitted activation curve with a large enough effect in the signal ratio in the repeat runs (not every such curve was filed as active); inconclusive means weak or mixed curves; inactive means flat fitted curve, though single readings scatter; the % refers to the signal ratio.
Assay: p53 small molecule agonists, cell-based qHTS assay (AID 1963582)
Method in brief: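 Quantitative HTS in p53RE-bla cells: after a 5 h settling period, compounds delivered in DMSO were left on cells for 16 h at 37 C, and reporter induction was measured as fluorescence following 2 h substrate loading.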

Row | Compound | Potency | activation
1 | Oc1ccc2c(c1)OCO2 | inactive | –
2 | O=C1c2ccccc2C(=O)c2cc(Cl)ccc21 | – | -0.497% [at 5.99 µM]
3 | O=C1CCCCCCCCCCCCCC1 | inactive | –
4 | NC(=O)C(=O)N/N=C/c1ccc([N+](=O)[O-])o1 | inactive | –
5 | Oc1cc2ccccc2cc1O | inactive | –
6 | CCC(=O)C(=O)CC | inactive | –
7 | C=Cc1ccccc1C=C | inactive | –
8 | NS(=O)(=O)c1cc(C(=O)O)cc(N2CCCC2)c1Oc1ccccc1 | inactive | –
9 | CC1(C)S[C@@H]2[C@H](NC(=O)C(C(=O)O)c3ccccc3)C(=O)N2[C@H]1C(=O)O (some centres not stated) | inactive | –
10 | CCCCCCCCCCCC(C)=O | inactive | –
11 | OCCN1C[C@H](O)[C@@H](O)[C@H](O)[C@H]1CO | inactive | –
12 | N[C@@H](COP(=O)(O)O)C(=O)O | – | 1.58% [at 13.5 µM]
13 | CC(C)(O)CCC(C)(C)O | inactive | –
14 | CC(=O)C1C(=O)C=C(C)OC1=O (configuration not stated) | inactive | –
15 | C=CC(=O)OCCOCCOCC | inactive | –
16 | C=COC(=O)C(C)(CC)CCC(C)C (configuration not stated) | inactive | –
17 | COCCOCCOCCOC | inactive | –
18 | CCCCCCCCCCCC(=O)N(CC)CC | inactive | –
19 | O=C(O)CCC(=O)C(=O)O | inactive | –
20 | CC1(C)Cc2cccc(N)c2O1 | inactive | –
21 | CC1=C(CC=O)C(C)(C)CCC1 | inactive | –

Row | Compound | Potency | activation
22 | CCOC(=O)CC(CC(=O)OCC)(OC(C)=O)C(=O)OCC | inactive | –
23 | CCNC(=O)NCCCOc1cccc(CN2CCCCC2)c1 | inactive | –
24 | O=C(CN1CCN(Cc2ccc3c(c2)OCO3)CC1)N1c2ccccc2Sc2ccccc21 | inactive | –
25 | COC(=O)C(C)O (configuration not stated) | inactive | –
26 | CC1OC(=O)C(C)OC1=O (configuration not stated) | inactive | –
27 | CC1(C)C(=O)N(CO)C(=O)N1CO | inactive | –
28 | COC(C)OC | inactive | –
29 | OC(CCN1CCCC1)(c1ccccc1)C1CCCCC1 (configuration not stated) | inactive | –
30 | C=CCSSCCC | inactive | –
31 | CCCCC(CC)COC(=O)COc1ccc(Cl)cc1C (configuration not stated) | inactive | –
32 | CCOC(=O)C(=O)OCC | inactive | –
33 | C=C(C)C(=O)OCCCC | inactive | –
34 | C[Si]1(C)O[Si](C)(C)O[Si](C)(C)O1 | inactive | –
35 | CCCCC(=O)O[C@]1(C(=O)CO)[C@H](C)C[C@H]2[C@@H]3CCC4=CC(=O)C=C[C@]4(C)[C@@]3(F)[C@@H](O)C[C@@]21C | inactive | –
36 | Nc1ccccc1S(=O)(=O)c1ccccc1 | inactive | –
37 | OCCC(F)(F)C(F)(F)C(F)(F)C(F)(F)C(F)(F)C(F)(F)C(F)(F)C(F)(F)F | inactive | –
38 | O=C1c2ccccc2C(=O)N1CCl | inactive | –
39 | C#CC(O)CCCCC (configuration not stated) | inactive | –
40 | C#CCOC(=O)[C@@H](C)Oc1ccc(Oc2ncc(Cl)cc2F)cc1 | inactive | –
41 | O=C(O)c1cccc(Cl)n1 | inactive | –
42 | C[N+]12CCC(CC1)C(OC(=O)C(O)(c1ccccc1)c1ccccc1)C2 (configuration not stated) | inactive | –

Reference: PubChem BioAssay (Tox21)
